Many of the other results were omitted from the sample, so hits are more common in it than they were.
DT40 TDP1 CPT = qHTS for Inhibitors of human tyrosyl-DNA phosphodiesterase 1 (TDP1): qHTS in cells in presence of CPT; actives 12% (n = 420,000); chicken DT40 Tdp1-/-;hTDP1 cells + 20 nM CPT, ATP luminescence, 48 h; Potency, µM (titrated, usually from 46.2 µM), for the others: at the top dose activity change, negative = growth inhibition, usual class: inhibitors; note: potency is the fitted concentration of half-maximal effect; nearly all actives have a fitted effect of over 55% in size
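Chicken DT40 Tdp1-/- cells stably complemented with human TDP1 were seeded at 400 cells/well in medium containing 20 nM camptothecin, exposed to pin-transferred compounds, and grown at 37 °C for at least 48 hr. Viability was read as ATP luminescence.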
12-LOX inh = Primary qHTS assay for inhibitors of human arachidonate 12S-lipoxygenase (ALOX12): Round 2; purified 12hLO, xylenol orange hydroperoxide absorbance; Potency, µM (top dose mostly 108 µM), for the others: at the highest dose activity change, negative = inhibition, hits mostly inhibitors; actives 1.1% (n = 580,000); note: potency is the fitted concentration of half-maximal effect
Target sequence (P18054 whole entry, looked up): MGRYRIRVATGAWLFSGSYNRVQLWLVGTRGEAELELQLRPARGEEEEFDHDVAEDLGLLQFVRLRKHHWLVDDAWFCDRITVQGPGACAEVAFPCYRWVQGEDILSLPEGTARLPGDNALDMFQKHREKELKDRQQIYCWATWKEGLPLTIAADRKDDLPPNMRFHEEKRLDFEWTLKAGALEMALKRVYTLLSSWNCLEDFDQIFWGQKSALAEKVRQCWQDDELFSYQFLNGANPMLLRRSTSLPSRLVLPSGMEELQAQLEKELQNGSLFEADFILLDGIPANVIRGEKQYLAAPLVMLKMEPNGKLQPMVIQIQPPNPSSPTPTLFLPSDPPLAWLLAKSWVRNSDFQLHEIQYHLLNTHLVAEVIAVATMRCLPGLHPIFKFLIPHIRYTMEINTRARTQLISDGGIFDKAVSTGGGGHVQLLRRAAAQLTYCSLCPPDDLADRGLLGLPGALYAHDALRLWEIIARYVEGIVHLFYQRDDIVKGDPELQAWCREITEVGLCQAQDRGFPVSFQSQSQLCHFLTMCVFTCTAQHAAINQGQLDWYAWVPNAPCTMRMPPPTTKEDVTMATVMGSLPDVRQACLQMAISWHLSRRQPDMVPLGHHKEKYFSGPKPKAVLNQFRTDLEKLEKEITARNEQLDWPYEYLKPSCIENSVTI
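Purified human 12hLO at 150 nM in 25 mM Hepes, 0.01% Triton X-100, pH 7.0, preincubated 15 min at room temperature with compound. Reaction started with 40 uM arachidonic acid, 30 min at room temperature. Hydroperoxide measured by Fe-xylenol orange, 573/405 nm absorbance ratio.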
TDP1 cell noCPT = qHTS for Inhibitors of human tyrosyl-DNA phosphodiesterase 1 (TDP1): qHTS in cells in absence of CPT | Potency, µM (doses to about 46.2 µM), without a hit: at the highest dose activity change, negative = growth inhibition, actives largely listed as inhibitors | DT40 Tdp1-/- hTDP1 cells, no CPT, ATP luminescence, 48 h | actives 15% (n = 420,000); note: potency is the fitted concentration of half-maximal effect; nearly all actives have a fitted effect of over 55% in size
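Stably hTDP1-transfected Tdp1-null chicken DT40 cells were treated with library compounds minus camptothecin and grown for at least 48 hr at 37 °C, after which cellular ATP was quantified by luminescence.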
IL-1B inflam inh = qHTS for Inhibitors of Inflammasome Signaling: IL-1-beta AlphaLISA Primary Screen; THP-1 LPS/ATP IL-1B secretion, AlphaLISA, 16 h; hits give low values; actives 4.7% (n = 360,000); AID 743279, 2014; activity change, % at 57.5 µM; in the data active = activity change below about -50%; inconclusive = mostly about -30% to -49%
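Secreted IL-1B measured by AlphaLISA bead assay after 16 h compound exposure of THP-1 cells; compounds (final up to 57.5 uM) added 1 h before LPS (250 ng/mL) and ATP (1.25 mM) stimulation; lower signal means less secretion.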
HT1080-NT tox = qHTS for induction of synthetic lethality in tumor cells producing 2HG: qHTS for the HT-1080-NT fibrosarcoma cell line; HT-1080-NT fibrosarcoma viability, CellTiter-Glo ATP luminescence, 48 h; Potency, µM (doses to about 46.1 µM), for inactives: top-dose activity, negative = less viability, hits mostly cytotoxic; actives 1.6% (n = 360,000); AID 686970, 2013;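 note: NT is the 2HG producing partner of a matched IDH1 knockdown line; potency is the fitted concentration of half-maximal effect; 0% = DMSO-treated cells and -100% = media-only wells without cells; nearly all actives have a fitted effect of over 55% in size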
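Compounds were tested in concentration-response format on HT-1080-NT cells for 48 hours at 37 degrees C. Cell viability came from CellTiter-Glo luminescence; curves were classified by r2, response magnitude and activity.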
HT1080 IDH1KD tx = qHTS for induction of synthetic lethality in tumor cells producing 2HG: qHTS for the HT-1080-IDH1KD cell line | actives 2% (n = 360,000) | HT-1080 IDH1 knockdown viability, ATP luminescence, 48 h | Potency, µM (highest dose often 46.1 µM), for inactives: at the top dose activity, negative = toxicity, actives largely listed as cytotoxic;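 note: potency is the fitted concentration of half-maximal effect; 0% = DMSO wells and -100% = cell-free medium wells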
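In this qHTS, HT-1080 cells depleted of IDH1 are exposed for 48 h at 37 °C to compound titrations. Toxicity is scored from CellTiter-Glo luminescence, with DMSO as full viability and medium alone as none.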
Active calls of the source: *; ? = inconclusive; / = no result shown; [ ] = dose if it differs, or a comment. Unless noted, calls come from the whole dose curve; as a rule, active = well fitted curve in the direction sought with a large enough effect; inconclusive = small, poorly fitted or top-dose-only effect, or another doubt; inactive = no such curve, though single readings can be large; an effect the other way counts as inactive or inconclusive. Unless noted, % is set by controls: 0 for no effect and ±100 for the full control effect.

SMILES	DT40 TDP1 CPT	12-LOX inh	TDP1 cell noCPT	IL-1B inflam inh	HT1080-NT tox	HT1080 IDH1KD tx
O=C(Cn1nc(Cc2cccnc2)c2ccccc2c1=O)N1CCN(c2ccc(F)cc2)CC1	?	0%	23µM*	/	/	/
COc1ccccc1CNC(=O)c1c(O)nc2c(C)cccn2c1=O	-13%	-16%	?	/	/	/
CCOC(=O)c1c(C2CC2)csc1NC(=O)COC(=O)c1cc(OC)c(OC)cc1[N+](=O)[O-]	?	-6%	21µM*	28	4%	7%
CCCCc1c(-c2ccccc2OC)ncn1Cc1c(F)cccc1F	/	-30%	/	/	/	/
CCCNC(=O)C1(C)CCN(Cc2ccc(-c3ccccc3)o2)C1 (stereo not drawn)	23µM*	?	?	-14	?	?
COc1cc(CNCCO)cc(Br)c1OCc1ccccc1	-11%	14%	-24%	-1	-6%	-9%
Cc1ccc(CN2C(=O)C(O)(CC(=O)c3ccc(C)cc3)c3ccccc32)cc1 (stereo not drawn)	5.8µM*	?	2.6µM*	/	/	/
O=C(CCCOc1ccc(Cl)cc1Cl)N/N=C\C1CCCCC1	-17%	-2%[57.4 µM]	-8%	-51*	0%	-8%
COc1cc(OC)c(C(=O)Nc2ccc3oc(C)nc3c2)cc1OC	/	25%	/	/	/	/
CN(C)Cc1ccccc1CNC(=O)c1ccc(Cl)c(S(=O)(=O)NC2CC2)c1	1%	9%	-14%	10	1%	-1%
O=C(Nc1cccc(-c2ccc(N3CCOCC3)nn2)c1)c1cccc(Cl)c1	-21%	8%	21µM*	11	2%	-1%
COc1cccc(OC)c1-c1nn2c(-c3cc(-c4ccccc4)n[nH]3)nnc2s1	18µM*	0%	?	-2	?	?
CC(C)S(=O)(=O)c1cnc(-c2ccccn2)nc1N	5%	-36%	-15%	4	21%	22%
O=C(Nc1csnn1)c1csnn1	-1%	10µM*	2%	0	2%	7%
Cc1ccc2nc(N3CCN(Cc4nnnn4C4CCCC4)CC3)c(C#N)cc2c1	?	-24%	23µM*	-4	-13%	-5%
COc1ccc(C2/C=C\CN(S(=O)(=O)c3ccc(C)cc3)[C@H](Cc3ccccc3)C(=O)N2Cc2ccc(F)cc2)cc1 (stereo partly drawn)	?	/	?	12	10%	8%
O=c1cc2oc3cc(O)c(O)cc3c(-c3ccccc3[N+](=O)[O-])c-2cc1O	21µM*	?	23µM*	-7	15µM*	21µM*
CCOC(=O)C1=C(C)NC(C)=C(C(=O)OCC)C1c1cccs1	?	-2%	23µM*	1	-12%	-13%
Cc1cc2c(SCC(=O)Nc3cccc(O)c3)ncnc2s1	10%	-6%	-10%	1	-3%	2%
CCCc1cc(CN2CCOCC2)c(O)c(CN2CCOCC2)c1O	15µM*	35µM*	18µM*	?	13%	?
COC(=O)c1ccc(Cn2c(C)c(C(=O)NCc3ccc([N+](=O)[O-])cc3)sc2=O)o1	?	-2%	?	-3	0%	-22%
